PubChem BioAssay AID1159580 (chemical genetic matrix, 2015)
Several values for one entry are separate records, joined by “and”; a condition that tells them apart may be missing. Equal values may be shown once. The campaign covered roughly 5,500 compounds. About 2,000 (36%) were called active. Inconclusive results (about 18%) are left out. Cut-off read from the data, not from the text of the source: active = normalized growth mostly below about 0.91 (no sharp cut-off); inconclusive = no clear call, values can overlap the other calls; inactive = mostly above about 0.92. The list shows a part of the results.

Test: chemical genetic growth profiling, strain panel (AID 1159580);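 note: tested at 20 µM; growth read once vehicle control cultures reached saturation at 30 °C; 1 = growth at the plate median or of vehicle wells; lower values mean less growth of the strain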
Settings: growth OD

Measured: normalized growth

O=C(O)c1cccnc1C(=O)O
inactive: S. cerevisiae deletion strains, locus YJR066W, strain TOR1, hits give low values 0.979 | S. cerevisiae deletion strains, locus YJR075W, strain HOC1, hits give low values 1.08 | S. cerevisiae deletion strains, locus YKL009W, strain mrt4, hits give low values 1.03 | S. cerevisiae deletion strains, locus YKL068W, hits give low values 0.982 | S. cerevisiae deletion strains, locus YKL085W, strain MDH1 (second series), hits give low values 0.982 | S. cerevisiae deletion strains, locus YKL085W, strain MDH1, hits give low values 0.982 | S. cerevisiae deletion strains, locus YKL160W, strain elf1, hits give low values 0.999 | S. cerevisiae deletion strains, locus YKL190W, strain CNB1, hits give low values 1.01 | S. cerevisiae deletion strains, locus YKR001C, strain vps1, hits give low values 0.986 | S. cerevisiae deletion strains, locus YKR026C, strain gcn3, hits give low values 0.981 | S. cerevisiae deletion strains, locus YKR091W, strain srl3, hits give low values 0.999 | S. cerevisiae deletion strains, locus YLL001W, strain dnm1, hits give low values 1.04 | S. cerevisiae deletion strains, locus YLL026W, hits give low values 1.01 | S. cerevisiae deletion strains, locus YLL041C, strain sdh2, hits give low values 1 | S. cerevisiae deletion strains, locus YLR027C, strain aat2, hits give low values 1.01 | S. cerevisiae deletion strains, locus YLR039C, strain RIC1, hits give low values 1.08 | S. cerevisiae deletion strains, locus YLR058C, strain SHM2, hits give low values 1.02 | S. cerevisiae deletion strains, locus YLR102C, strain apc9, hits give low values 0.985 | S. cerevisiae deletion strains, locus YLR113W, strain HOG1, hits give low values 0.996 | S. cerevisiae deletion strains, locus YLR221C, strain rsa3, hits give low values 1.04 | S. cerevisiae deletion strains, locus YLR258W, strain gsy2, hits give low values 1.01 | S. cerevisiae deletion strains, locus YLR262C, strain YPT6 (second series), hits give low values 1.01 | S. cerevisiae deletion strains, locus YLR262C, strain YPT6, hits give low values 1.09 | S. cerevisiae deletion strains, locus YLR268W, strain sec22, hits give low values 1.01 | S. cerevisiae deletion strains, locus YLR320W, strain mms22, hits give low values 1.04 | S. cerevisiae deletion strains, locus YLR330W, strain CHS5, hits give low values 1.01 | S. cerevisiae deletion strains, locus YLR342W, strain FKS1 (second series), hits give low values 1.01 | S. cerevisiae deletion strains, locus YLR342W, strain FKS1, hits give low values 1.01 | S. cerevisiae deletion strains, locus YLR357W, strain rsc2, hits give low values 0.987 | S. cerevisiae deletion strains, locus YLR370C, strain arc18, hits give low values 0.984 | S. cerevisiae deletion strains, locus YLR371W, strain rom2, hits give low values 0.986 | S. cerevisiae deletion strains, locus YLR384C, strain iki3, hits give low values 1.01 | S. cerevisiae deletion strains, locus YLR418C, strain cdc73, hits give low values 1.04 | S. cerevisiae deletion strains, locus YML016C, strain PPZ1, hits give low values 1.01 | S. cerevisiae deletion strains, locus YML032C, strain rad52, hits give low values 1.01 | S. cerevisiae deletion strains, locus YML120C, strain ndi1, hits give low values 1 | S. cerevisiae deletion strains, locus YML124C, strain tub3, hits give low values 0.989 | S. cerevisiae deletion strains, locus YMR058W, strain fet3, hits give low values 1 | S. cerevisiae deletion strains, locus YMR078C, strain ctf18, hits give low values 0.99 | S. cerevisiae deletion strains, locus YMR125W, strain sto1, hits give low values 1 | S. cerevisiae deletion strains, locus YMR129W, hits give low values 0.987 | S. cerevisiae deletion strains, locus YMR205C, strain PFK2, hits give low values 0.988 | S. cerevisiae deletion strains, locus YMR223W, strain ubp8, hits give low values 1.01 | S. cerevisiae deletion strains, locus YMR231W, strain pep5, hits give low values 0.996 | S. cerevisiae deletion strains, locus YMR307W, strain GAS1, hits give low values 1.02 and 0.993 | S. cerevisiae deletion strains, locus YNL067W, strain RPL9B, hits give low values 1.06 | S. cerevisiae deletion strains, locus YNL071W, strain lat1, hits give low values 0.998 | S. cerevisiae deletion strains, locus YNL128W, strain TEP1, hits give low values 1.03 and 1.01 | S. cerevisiae deletion strains, locus YNL175C, strain NOP13, hits give low values 1.02 | S. cerevisiae deletion strains, locus YNL183C, strain NPR1, hits give low values 0.934 | S. cerevisiae deletion strains, locus YNL197C, strain WHI3, hits give low values 1.01 | S. cerevisiae deletion strains, locus YNL209W, strain ssb2, hits give low values 0.994 | S. cerevisiae deletion strains, locus YNL224C, strain SQS1, hits give low values 0.998 | S. cerevisiae deletion strains, locus YNL233W, strain BNI4, hits give low values 1.06 | S. cerevisiae deletion strains, locus YNL248C, strain rpa49, hits give low values 0.997 | S. cerevisiae deletion strains, locus YNL250W, strain rad50, hits give low values 0.984 | S. cerevisiae deletion strains, locus YNL271C, strain bni1, hits give low values 0.962 | S. cerevisiae deletion strains, locus YNL298W, strain CLA4, hits give low values 0.977 | S. cerevisiae deletion strains, locus YNL307C, strain MCK1, hits give low values 1.01 | S. cerevisiae deletion strains, locus YNL322C, strain KRE1 (second series), hits give low values 0.985 | S. cerevisiae deletion strains, locus YNL322C, strain KRE1, hits give low values 1.01 | S. cerevisiae deletion strains, locus YNR049C, strain mso1, hits give low values 0.989 | S. cerevisiae deletion strains, locus YNR052C, strain pop2, hits give low values 0.996 | S. cerevisiae deletion strains, locus YOL006C, strain TOP1, hits give low values 1.11 | S. cerevisiae deletion strains, locus YOL012C, strain htz1 1.66 | S. cerevisiae deletion strains, locus YOL147C, strain pex11, hits give low values 0.99 | S. cerevisiae deletion strains, locus YOR001W, strain rrp6, hits give low values 1.04 | S. cerevisiae deletion strains, locus YOR061W, strain CKA2, hits give low values 1.02 | S. cerevisiae deletion strains, locus YOR069W, strain VPS5, hits give low values 1.02 | S. cerevisiae deletion strains, locus YOR070C, strain gyp1, hits give low values 0.998 | S. cerevisiae deletion strains, locus YOR080W, strain dia2, hits give low values 0.974 | S. cerevisiae deletion strains, locus YOR083W, strain WHI5 (second series), hits give low values 1.03 | S. cerevisiae deletion strains, locus YOR083W, strain WHI5, hits give low values 0.945 | S. cerevisiae deletion strains, locus YOR106W, strain vam3, hits give low values 0.991 | S. cerevisiae deletion strains, locus YOR136W, strain idh2, hits give low values 1.02 | S. cerevisiae deletion strains, locus YOR144C, strain elg1, hits give low values 0.979 | S. cerevisiae deletion strains, locus YOR184W, strain ser1, hits give low values 0.998 | S. cerevisiae deletion strains, locus YOR231W, strain MKK1, hits give low values 1.03 | S. cerevisiae deletion strains, locus YOR265W, strain rbl2, hits give low values 0.989 | S. cerevisiae deletion strains, locus YOR270C, strain vph1, hits give low values 0.984 | S. cerevisiae deletion strains, locus YOR290C, strain snf2, hits give low values 0.987 | S. cerevisiae deletion strains, locus YOR316C, strain cot1, hits give low values 0.993 | S. cerevisiae deletion strains, locus YPL051W, strain arl3, hits give low values 1.02 | S. cerevisiae deletion strains, locus YPL055C, strain LGE1, hits give low values 1.11 | S. cerevisiae deletion strains, locus YPL078C, strain atp4, hits give low values 1.05 | S. cerevisiae deletion strains, locus YPL106C, strain sse1, hits give low values 1.06 | S. cerevisiae deletion strains, locus YPL240C, strain hsp82, hits give low values 0.994 | S. cerevisiae deletion strains, locus YPL256C, strain CLN2, hits give low values 1 | S. cerevisiae deletion strains, locus YPR119W, strain clb2, hits give low values 0.988 | S. cerevisiae deletion strains, locus YPR141C, strain kar3, hits give low values 0.978 | S. cerevisiae deletion strains, locus YPR163C, strain tif3, hits give low values 0.996 | S. cerevisiae deletion strains, locus YPR167C, strain met16, hits give low values 0.983 | S. cerevisiae deletion strains, strain wtn01, hits give low values 0.997 | S. cerevisiae strains, strain wild type, hits give low values 1.02
